Screening results deposited in PubChem by several laboratories.
MsrA inhibitor: inhibitors of bovine MsrA; 360,000 tested, 0.75% active; purified bovine MsrA, absorbance read-out; inhibition, % at 15.5 µM; AID 651718; in the data active = inhibition above about 4.5%
SUMO Mot1 rescue: SUMOylation pathway inhibition by Mot1-301 growth rescue | S. cerevisiae Mot1-301 growth rescue, ATP luminescence, 38.5C; percent above DMSO median, 100 means doubled | growth rescue, % at 18.8 µM | 320,000 tested, 1% active | AID 2716;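 active = every valid replicate shows activation above 250% relative to neutral control wells; inactive = the rest, any valid replicate at or below 250%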
PKA-R2B activ: activators of human PKA-R2B complex; P22694+P31323; PKA-R2B holoenzyme dissociation, Cy5-IP20 fluorescence polarization; R2B truncated from residue 108, S112A mutant; 0% DMSO only, 100% 113 µM cGMP; activation, % at 11.4 µM; 340,000 tested, 0.079% active; AID 504700;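 active = activation above a cutoff set at the mean over all compounds plus 3 SD, cut at about 18% in these data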;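 note: higher means more holoenzyme dissociation and a rise in polarization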
Target sequence (P31323 whole entry, looked up, other chains not shown, the tested form may be a part): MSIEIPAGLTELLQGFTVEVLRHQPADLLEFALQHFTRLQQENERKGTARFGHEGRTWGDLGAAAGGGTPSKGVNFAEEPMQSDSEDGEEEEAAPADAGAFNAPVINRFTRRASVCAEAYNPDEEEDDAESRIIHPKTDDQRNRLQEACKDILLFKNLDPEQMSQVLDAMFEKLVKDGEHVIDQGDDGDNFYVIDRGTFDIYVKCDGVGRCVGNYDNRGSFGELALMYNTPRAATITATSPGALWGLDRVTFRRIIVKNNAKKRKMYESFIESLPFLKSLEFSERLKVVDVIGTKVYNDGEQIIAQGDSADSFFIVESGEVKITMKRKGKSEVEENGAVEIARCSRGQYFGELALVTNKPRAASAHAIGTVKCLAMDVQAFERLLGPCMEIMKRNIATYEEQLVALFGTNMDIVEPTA
MsrA act: bovine methionine sulfoxide reductase A activation | purified bovine MsrA, absorbance read-out | activation, % at 10.6 µM | 360,000 tested, 0.3% active; in the data active = activation above about 7.5%
PKA-R1A act: activators of PKA-R1A complex. AID 504707. P00514+P68181. 340,000 tested, 0.083% active. activation, % at 11.4 µM. PKA-R1A dissociation, Cy5-IP20 fluorescence polarization; scaled: DMSO 0%, 113 µM cGMP 100%;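 active = percent activation above the mean of all tested compounds plus 3 SD, cut at about 19% in these data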;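 note: higher means more PKAc released from R1A so a rise in polarization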
Yeast Mot1 SUMO: inhibits SUMO pathway, affecting Mot1-301 yeast growth. shares compounds with SUMO Mot1 rescue. S. cerevisiae Mot1-301 galactose growth, ATP luminescence, 24 h; -100 = growth of slx-deleted rescue strain. growth activity, percent, % at 42 µM. 2,300 tested, under 10 active;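 active = Signal drops as the depositor expects, and the fitted half-maximal dose is no more than ten times the top valid tested dose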;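 note: more negative values mean stronger growth rescue toward the control strain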
Numbers stand for hits; . = inactive; / = no result shown; + = active, no number; ! = a repeat was not active. Most compounds without a hit are left out; they make up all but 2% or so of the library.

SMILES	MsrA inhibitor	SUMO Mot1 rescue	PKA-R2B activ	MsrA act	PKA-R1A act	Yeast Mot1 SUMO
CC(C)NC(=O)N(C)C[C@@H]1OCc2cn(nn2)CCCC(=O)N([C@@H](C)CO)C[C@H]1C	.	/	/	/	/	/
O=C(Oc1ccccc1N1C(=O)C2CC=CCC2C1=O)c1ccc(Br)cc1 (stereo unspecified)	.	549.1	.	.	.	.
O=C(c1ccc2c(=O)n(C3CCCC3)c(=S)[nH]c2c1)N1CCN(C2CCCCC2)CC1	.	.	.	.	.	/
Cc1[nH]c2ccccc2c1/C=N/NC(=O)c1cccc(Br)c1	/	496.5	.	.	.	.
CN(C)c1ccc(C=c2c3cc([N+](=O)[O-])ccc3n3c2cc(-c2ccccc2)[n+]3C)cc1	.	/	.	.	.	/
c1ccc2cc(OCCCn3ccnc3)ccc2c1	.	.	.	.	.	/
COc1ccc(-c2csc(CCn3nc(C)cc3C)n2)cc1	.	.	.	.	.	/
O=C(N/N=C/c1cc(Br)c(Br)s1)c1ccncc1	.	.	.	.	.	/
CC1CC(C)(C)NC(=S)N1CC(=O)NCc1ccc(F)cc1 (stereo unspecified)	.	835	.	.	.	.
CC(=O)N(C(C)=O)c1c(C#N)c(C)n(-c2ccccc2)c1C(=O)c1ccccc1	.	+	.	.	.	.
CCOc1cc(-c2ccccc2)nc(N)n1	.	460	.	.	.	.
Cc1ccccc1C(=O)NNC(=S)Nc1cccc(C(F)(F)F)c1	.	404.7	.	.	.	.
C=CCn1c(CC(C)(C)C)nc2ccccc21	.	.	.	.	.	/
COc1ccc(NC(=O)CCCc2ccccc2)cc1OC	.	382	.	.	.	.
CCc1ccc(S(=O)(=O)NCc2cccnc2)cc1	.	571	.	.	.	.
COC(=O)C1=C(C)N(Cc2ccccc2C(F)(F)F)C(=NCc2ccc3c(c2)OCO3)NC1c1ccc(Cl)cc1 (stereo unspecified)	.	/	/	/	/	/
CCOC1=C2CN(S(=O)(=O)c3ccc(C)cc3)C(c3ccccc3)CC2N(S(=O)(=O)c2ccc(C)cc2)C(c2ccc(Br)cc2)C1 (stereo unspecified)	.	/	/	/	/	/
Cc1csc(NC(=O)c2oc3ccccc3c2C)n1	.	.	.	.	.	/
Cc1ccc(NC(=O)Cn2sc3nc(C)cc(C)c3c2=O)c(Cl)c1	.	559	.	.	.	.
C=CCN1C(=O)c2n[nH]c(COC)c2C1c1ccc(Br)cc1 (stereo unspecified)	.	/	/	/	/	/
N#CC(c1c(Cl)cccc1N1CCCCC1)N1CCCCC1 (stereo unspecified)	.	/	/	/	/	/
CNC(=O)Nc1cc(NC(=O)NC)cc(C(F)(F)F)c1	.	586	.	.	.	.
COC(=O)[C@]12C[C@H](CC(=O)NCc3ccccc3)C(=O)N(Cc3ccc4c(c3)OCO4)C1=C[C@H](COCc1ccccc1)O[C@@H]2C	.	/	/	/	/	/
COC(=O)CN(C(=S)Nc1ccc(F)cc1)C1CC(=O)N(c2ccccc2)C1=O (stereo unspecified)	.	653	.	.	.	.
CC1(C)OC(=O)C2=C(CC(CCc3ccccc3)OC2c2ccc(Cl)c(Cl)c2)O1 (stereo unspecified)	.	/	/	/	/	/
SMILES	MsrA inhibitor	SUMO Mot1 rescue	PKA-R2B activ	MsrA act	PKA-R1A act	Yeast Mot1 SUMO
C[C@H](O)[C@@H]1C(=O)N2CCc3c([nH]c4c(-c5ccccc5)cccc34)[C@@H]2C[C@@H]1N(C)C(=S)Nc1ccc(C#N)cc1	.	/	/	/	/	/
Cn1c(N)c(C(=O)CSc2nnc(N)s2)c(=O)n(C)c1=O	.	.	.	.	.	/
O=C(C(=O)N1CCC(CNS(=O)(=O)c2ccc3ccccc3c2)CC1)c1cc2ccccc2o1	.	/	/	/	/	/
S=C(Nc1ccc(Cl)cc1)N1CCN(Cc2ccccc2)CC1	.	590.1	.	.	.	.
CN(C#N)c1nc(Cl)nc(Nc2cccc(Cl)c2)n1	.	597	.	.	.	.
CC(=O)C1=C(C)N(Cc2ccc(F)cc2)C(=S)NC1c1cccc(F)c1 (stereo unspecified)	.	/	/	/	/	/
Cc1cc(-c2nnc3sc(C4CCCCC4)nn23)n[nH]1	.	690.8	.	.	.	.
CC(=O)/C=C/n1c(=S)oc2ccccc21	.	421	/	/	/	.
CCOC(=O)c1c(C)[nH]c(C(=O)COC(=O)c2cnccn2)c1C	.	.	.	.	.	/
C[C@@H]1C=CCCO[C@]12C(=O)N(Cc1ccccc1C(F)(F)F)c1ccccc12	.	/	/	/	/	/
CCOC(=O)N1CCN(C(=O)c2cc3ccccc3o2)CC1	.	.	.	.	.	/
COc1ccc(C)cc1NC(=O)C12CCC(C)(C(=O)O1)C2(C)C (stereo unspecified)	.	461.1	.	.	.	.
O=C(CSc1ncn[nH]1)Nc1cccc(S(=O)(=O)N2CCCCCC2)c1	.	499	.	.	.	.
CCc1ccc(NC(=O)N2CCC(c3ccccc3)C2)cc1 (stereo unspecified)	.	929.3	.	.	.	.
O=C(Cc1ccccc1)N1CCCC1c1ccccc1 (stereo unspecified)	.	+	.	.	.	.
Nc1[nH]c(C(=O)c2ccc(Cl)cc2)c(-c2ccc(Br)cc2)c1C(=O)NCCc1c[nH]c2ccccc12	.	/	/	/	/	/
c1ccc2cc(Cn3ccnc3)ccc2c1	.	413.1	.	.	.	.
c1ccc(-c2cc3ccccc3cn2)cc1	.	372	.	.	.	.
O=C(CN1C(=O)NC2(CCCC2)C1=O)Nc1nc2ccccc2[nH]1	.	553	.	.	.	.
CCc1nnc2n1N=C(c1ccc(Cl)cc1)CS2	.	394	.	.	.	.
O=C(O)CN(c1ccccn1)S(=O)(=O)c1ccc(Cl)cc1	.	589	.	.	.	.
CCn1c(SCc2nc3ccccc3[nH]2)nnc1-c1ccncc1	.	.	.	.	.	/
COc1ccc(NC(=O)c2ccc(S(=O)(=O)N(C)c3ccccc3)cc2)cn1	.	+	.	.	.	.
COc1cccc(CNC(=O)[C@H]2CCCN2C(=O)[C@H]2CCCN2C(=O)c2cccc3ccccc23)c1	.	/	/	/	/	/
O=C(/C=C/c1ccc(Cl)cc1Cl)Nc1cccc(S(=O)(=O)NC2=NCCCCC2)c1	.	547	.	.	.	.
CCc1cc2c(nc1CC)CCCN2CCOC	.	/	/	/	/	/
Cc1cc(C#Cc2c(-c3ccccc3)n(C)c3ccccc23)ccc1F	.	716	.	.	.	.
COC(=O)C(NC(C)=O)(Nc1nc2ccc(S(C)(=O)=O)cc2s1)C(F)(F)F (stereo unspecified)	.	+	.	.	.	.
